IL-1B inflam inh: inflammasome signaling inhibition, IL-1 beta readout; activity change, % at 57.5 µM; 360,000 compounds, 4.7% hits; THP-1 LPS/ATP IL-1B secretion, AlphaLISA, 16 h; stronger effect = lower value; AID 743279; in the data active = activity change below about -50%; inconclusive = mostly about -30% to -49%
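Secreted IL-1B measured by AlphaLISA bead assay after 16 h compound exposure of THP-1 cells; compounds (final up to 57.5 uM) added 1 h before LPS (250 ng/mL) and ATP (1.25 mM) stimulation; lower signal means less secretion.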
HT1080 IDH1KD tx: toxicity to HT-1080 IDH1 knockdown cells (counter line). 360,000 compounds, 2% hits. HT-1080 IDH1 knockdown viability, ATP luminescence, 48 h. Potency, µM (series often up to 46.1 µM), for the others: at the top dose activity, negative = toxicity, most hits filed as cytotoxic;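 note: potency is the fitted concentration of half-maximal effect; 0% = DMSO wells and -100% = cell-free medium wells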
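Assay cells: HT-1080 with IDH1 knockdown, 750 per well, RPMI/5% FBS. Exposure: 48 h at 37 °C following 2 h pre-incubation. Read: CellTiter-Glo luminescence; fitted concentration-response, curve class assigned.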
TDP1 cell noCPT: qHTS for Inhibitors of human tyrosyl-DNA phosphodiesterase 1 (TDP1): qHTS in cells in absence of CPT. DT40 Tdp1-/- hTDP1 cells, no CPT, ATP luminescence, 48 h. Potency, µM (doses to about 46.2 µM), without a hit: at the highest dose activity change, negative = growth inhibition, actives largely listed as inhibitors. 420,000 compounds, 15% hits; note: potency is the fitted concentration of half-maximal effect; nearly all actives have a fitted effect of over 55% in size
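Stably hTDP1-transfected Tdp1-null chicken DT40 cells were treated with library compounds minus camptothecin and grown for at least 48 hr at 37 °C, after which cellular ATP was quantified by luminescence.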
12-LOX inh: blocks human arachidonate 12S-lipoxygenase. P18054. purified 12hLO, xylenol orange hydroperoxide absorbance. Potency, µM (top dose mostly 108 µM), inactives show at the top dose activity change, negative = inhibition, usual class: inhibitors. 580,000 compounds, 1.1% hits. AID 1671190; note: potency is the fitted concentration of half-maximal effect
Target sequence (P18054 whole entry, looked up): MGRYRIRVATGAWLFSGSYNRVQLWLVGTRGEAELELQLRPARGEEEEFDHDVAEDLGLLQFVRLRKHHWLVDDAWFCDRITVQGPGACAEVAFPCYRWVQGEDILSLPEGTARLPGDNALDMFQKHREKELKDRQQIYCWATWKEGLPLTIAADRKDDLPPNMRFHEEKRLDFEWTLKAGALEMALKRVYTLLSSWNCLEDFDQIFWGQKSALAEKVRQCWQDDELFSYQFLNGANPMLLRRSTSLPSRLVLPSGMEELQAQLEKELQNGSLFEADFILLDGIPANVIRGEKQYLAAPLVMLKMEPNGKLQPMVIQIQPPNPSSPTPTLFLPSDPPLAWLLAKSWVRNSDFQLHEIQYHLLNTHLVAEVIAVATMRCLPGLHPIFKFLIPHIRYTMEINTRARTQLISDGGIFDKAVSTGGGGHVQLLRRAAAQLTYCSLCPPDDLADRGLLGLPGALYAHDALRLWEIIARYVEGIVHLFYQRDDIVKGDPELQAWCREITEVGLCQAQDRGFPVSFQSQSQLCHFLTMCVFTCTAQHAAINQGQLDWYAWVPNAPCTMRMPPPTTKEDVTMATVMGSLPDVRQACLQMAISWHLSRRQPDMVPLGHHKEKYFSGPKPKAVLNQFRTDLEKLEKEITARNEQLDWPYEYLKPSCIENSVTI
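Purified human 12hLO (150 nM final) in 25 mM Hepes, 0.01% Triton X-100, pH 7.0 was preincubated 15 min at room temperature with compound. Then 40 uM arachidonic acid was added, 30 min. Hydroperoxide was read by Fe-XO absorbance ratio 573/405 nm.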
TDP1 cell CPT: growth inhibition of DT40 Tdp1-/-;hTDP1 cells with camptothecin (screen for TDP1 inhibitors); chicken DT40 Tdp1-/-;hTDP1 cells + 20 nM CPT, ATP luminescence, 48 h; 420,000 compounds, 12% hits; Potency, µM (series often up to 46.2 µM), for the others: at the top dose activity change, negative = growth inhibition, usual class: inhibitors; AID 686979; note: potency is the fitted concentration of half-maximal effect; nearly all actives have a fitted effect of over 55% in size
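Chicken DT40 Tdp1-/- cells complemented with human TDP1, 400 cells/well, exposed to compounds plus 20 nM camptothecin for at least 48 h at 37 C; viability read as ATP content by CellTiter-Glo luminescence.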
HT1080NT lethal: kills 2HG-producing HT-1080-NT fibrosarcoma cells. HT-1080-NT fibrosarcoma viability, CellTiter-Glo ATP luminescence, 48 h. Potency, µM (highest dose often 46.1 µM), for inactives: at the highest dose activity, negative = less viability, most hits filed as cytotoxic. 360,000 compounds, 1.6% hits. AID 686970;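 note: NT is the 2HG producing partner of a matched IDH1 knockdown line; potency is the fitted concentration of half-maximal effect; 0% = DMSO-treated cells and -100% = media-only wells without cells; nearly all actives have a fitted effect of over 55% in size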
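HT-1080-NT fibrosarcoma cells (2HG-overproducing), 750 cells/well in RPMI with 5% FBS, dosed after 2 h and incubated 48 h at 37C. CellTiter-Glo luminescence normalized to DMSO and no-cell wells; concentration-response curves fitted and classed.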
Numbers without * were called inactive; ? = inconclusive; / = no result given; [ ] = remark or other dose. The full list was thinned out, with hits kept by preference. Unless noted, calls come from the whole dose curve; as a rule, active = well fitted curve in the direction sought with a large enough effect; inconclusive = small, poorly fitted or top-dose-only effect, or another doubt; inactive = no such curve, though single readings can be large; an effect the other way counts as inactive or inconclusive. Unless noted, % is set by controls: 0 for no effect and ±100 for the full control effect.

SMILES	IL-1B inflam inh	HT1080 IDH1KD tx	TDP1 cell noCPT	12-LOX inh	TDP1 cell CPT	HT1080NT lethal
CC(C)N(Cc1ccccc1)C(=O)COC(=O)c1cc(S(=O)(=O)N(C)C)ccc1N1CCCC1	-9.6	-0.1%	14.6µM*	-1.8%	23.1µM*	-5.3%
Cc1ccc2nc(/N=C(\N)NC(=O)N3c4ccccc4Sc4ccccc43)nc(C)c2c1	5.3	-2.2%	9.2µM*	?	?	4.1%
CCc1cccc(-n2c(SCC(=O)NC(C)c3cc4ccccc4o3)nnc2N2CCOCC2)c1 (stereo unspecified)	/	/	/	0.9%	/	/
CC(C)(C)c1ccc(-c2nc(C#N)c(NCC3CCCO3)o2)cc1 (stereo unspecified)	/	/	/	-4.7%	/	/
O=C(CNCc1ccc(Cl)cc1)Nc1ccc(C(=O)N2CCCCC2)cc1	-11.7	-13.6%	-26.8%	?	-17.2%	-4.1%
CCN(CC)CCCNC(=O)c1cn(CC)c2cc(N3CCN(C(=O)c4ccco4)CC3)c(F)cc2c1=O	-5.3	9.1%	0.4%	-3.8%	-17.9%	4.4%
CCOc1cccc(C(=O)N(Cc2c(F)cccc2Cl)c2ccccn2)c1	/	/	/	33.0%	/	/
COc1ccccc1/C=C/C(=O)OCC(=O)c1c[nH]c2ccccc12	29.2	1.0%	20.6µM*	283.1%	?	-10.5%
N#Cc1cc2cc3c(cc2nc1SCC(=O)N1CCCC1)OCCO3	9.5	11.6%	-10.8%	/	-21.9%	17.7%
CCOc1cc(NS(=O)(=O)CC)c(OCC)cc1NC(=O)c1ccco1	11.3	-4.8%	?	-5.1%	?	0.2%
O=C1Nc2ccc(-c3cccc(C(F)(F)F)c3)cc2C(=O)N2CCN(C(=O)c3ccco3)C[C@@H]12	/	/	/	-13.4%	/	/
NS(=O)(=O)c1ccc(NC(=S)Nc2ccc(C(=O)N3CCCCC3)cc2)cc1	25.5	7.8%	-29.4%	?	-6.0%	2.5%
Cc1nc(N2CCCCC2)c2c(C)c(C(=O)Nc3ccc4c(c3)OCCO4)sc2n1	/	-2.6%	4.11µM*	-5.3%	?	-3.7%
CCCCC[C@H](O)/C=C/C1C(=O)C=C[C@H]1C/C=C\CCCC(=O)OC (stereo partly specified)	-101.9*	?	7.31µM*	?	5.8µM*	?
CC1(C(=O)N2CCCC2C(=O)Nc2ccccc2Oc2cccnc2)CC1 (stereo unspecified)	/	/	/	-1.3%	/	/
Cc1ccccc1C(=O)Nc1ccnn1C1CCN(C(=O)CN)CC1	/	/	/	47.4%	/	/
Cn1c(=O)c2c(nc(Br)n2Cc2cccc(Cl)c2)n(C)c1=O	/	/	/	10.6%	/	/
O=C(Nc1cc(Cl)ccc1N1CCOCC1)c1ccc(N2CCCCC2)c([N+](=O)[O-])c1	-6.2	5.2%	?	-14.4%	?	-15.5%
COc1ccc(S(=O)(=O)N2CCCCCC2)cc1C(=O)Nc1cc(C)ccn1	-26.7	-18.5%	?	-8.6%	20.6µM*	-5.5%[9.24 µM]
Cc1ccc(C(=O)N2CCN(c3cccc(Cl)c3)CC2)cc1-n1c(C)nc2cccnc21	/	/	9.2µM*	-16.3%	10.3µM*	/
COc1ccc(NC(=S)NCCc2ccc(Cl)cc2)c(OC)c1	-9.8	-15.3%	?	-36.2%	?	-16.8%
CCc1nnc(NC(=O)c2nc(S(=O)(=O)Cc3ccc(C)cc3)ncc2Cl)s1	-102.3*	14.6µM*	20.6µM*	1.5%	16.4µM*	18.4µM*
COc1ccccc1OCCN(C#N)c1nc(N(C)C)nc(N(C)C)n1	-77.3*	2.4%	?	1.0%	20.6µM*	4.6%
CCOC(=O)C1CCC(CN(Cc2ccc(Cl)cc2)S(=O)(=O)c2cccc(Cl)c2C)CC1 (stereo unspecified)	/	/	18.4µM*	-17.1%	23.1µM*	/
N#Cc1ccsc1NC(=O)CN1CCN(S(=O)(=O)c2ccc3ccccc3c2)CC1	19.1	-0.2%	16.4µM*	-13.7%	?	1.2%
SMILES	IL-1B inflam inh	HT1080 IDH1KD tx	TDP1 cell noCPT	12-LOX inh	TDP1 cell CPT	HT1080NT lethal
O=C(NCc1ccccc1Cl)C1CCC(CNc2nc(=S)[nH]c3ccccc23)CC1 (stereo unspecified)	2.7	0.7%	25.9µM*	-0.9%	?	-0.1%
Cc1cc(C(=O)NNc2ccc(F)cc2F)no1	-9.5	5.17µM*	-17.7%	1.3%	-1.4%	3.66µM*
CC(C)C(=O)N1CCCC1(C)C(=O)N(C)Cc1cccc2ccccc12 (stereo unspecified)	15.2	18.2%	-22.1%	-41.2%	-22.7%	20.3%
Cc1cc(C(=O)CSc2nnc3ccccn23)c(C)n1-c1ccccc1	5.2	-3.2%	23.1µM*	-0.2%	?	-1.9%
COc1ccc(NC(=O)c2oc3ccc(S(=O)(=O)N(C)C4CCCCC4)cc3c2C)cc1Cl	/	/	5.8µM*	-20.3%	9.2µM*	/
Cc1ccc(-c2nnc3ccc(SCC(=O)OCc4ccccc4)nn23)cc1	/	/	?	/	-1.0%	/
O=C(/C=C/c1ccccc1)c1ccc(NC2=NCCCS2)cc1	-101.6*	-16.5%	11.6µM*	-39.2%	14.6µM*	-11.3%
Cc1cccc(Oc2nc3c(C)cccn3c(=O)c2/C=C(\C#N)c2nc3ccccc3[nH]2)c1	/	/	-5.1%	-22.3%	-13.3%	/
CCCn1c(SCC(=O)N2CC(=O)Nc3ccccc32)nc2ccccc21	5.2	-4.4%	?	-7.0%	6.4%	-8.5%
CCOc1ccc(CN2CCc3nc(N4CCN(c5ccccn5)CC4)ncc3C2)cc1OC	/	/	23.1µM*	-0.6%	23.1µM*	/
COc1cccc(NC(=O)c2ccc(-c3nnc4ccc(NC(=O)C5CCC5)cn34)cc2)c1	/	/	/	8.4%	/	/
COC[C@@H]1CN(C(=O)c2ccc(OC)cc2OC)C[C@H]1C(N)=O	/	/	/	25.5%	/	/
CCOc1cc(C(=O)OCC(=O)Nc2ccc(F)c(Cl)c2)ccc1OCC(=O)N1CCCCC1	/	/	/	-12.1%	/	/
COc1ccc(C(C)=O)cc1Cn1c(C)c(C(=O)NCc2cccc(C(F)(F)F)c2)sc1=O	-22.2	?	?	-6.4%	?	-19.1%

Bioassay records from PubChem.
